This passage reports Potency results from PubChem BioAssay (NCATS).

Assay [1] can be described thus: qHTS of pediatric cancer cell lines to identify multiple opportunities for drug repurposing: Confirmatory screen for U-2 OS cells (AID 1347122). Note: nearly all actives have a fitted effect of over 65% in size. Note: potency is the fitted concentration of half-maximal effect. An outline of the steps: (§1)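 Cells (500-1,000/well) rested 5 h, then received compounds for 48 h; metabolically active cells were measured by CellTiter-Glo luminescence. Final concentrations spanned up to 46 µM (MIPE, 11-point) or 0.59 nM-46 µM (NPC, 8-point) in primary screens, 11-point in follow-ups.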

The nature of assay [2]: qHTS of pediatric cancer cell lines to identify multiple opportunities for drug repurposing: Confirmatory screen for RD cells (AID 1347124).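 Note: cells exposed to compound for 48 h before viability readout; nearly all actives have a fitted effect of over 65% in size.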 Note: potency is the fitted concentration of half-maximal effect. Put shortly:
as §1

The nature of assay [3]: qHTS of pediatric cancer cell lines to identify multiple opportunities for drug repurposing: Confirmatory screen for Rh18 cells (AID 1347125). Note: nearly all actives have a fitted effect of over 55% in size. Note: potency is the fitted concentration of half-maximal effect. An outline of the steps: as §1
Assay [4] in a line: qHTS of pediatric cancer cell lines to identify multiple opportunities for drug repurposing: Confirmatory screen for Rh30 cells (AID 1347126). Note: nearly all actives have a fitted effect of over 55% in size. Note: potency is the fitted concentration of half-maximal effect. Put shortly: as §1
The nature of assay [5]: qHTS of pediatric cancer cell lines to identify multiple opportunities for drug repurposing: Confirmatory screen for Saos-2 cells (AID 1347127). Note: nearly all actives have a fitted effect of over 60% in size. Note: potency is the fitted concentration of half-maximal effect. Put shortly:
as §1

A short description of assay [6]: qHTS of pediatric cancer cell lines to identify multiple opportunities for drug repurposing: Confirmatory screen for OHS-50 cells (AID 1347128).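 Note: compound exposure lasted 48 h at 37 degrees C; nearly all actives have a fitted effect of over 55% in size.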 Note: potency is the fitted concentration of half-maximal effect. An outline of the steps: as §1
Assay [7] is described as follows: qHTS of pediatric cancer cell lines to identify multiple opportunities for drug repurposing: Confirmatory screen for SK-N-SH cells (AID 1347129).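 Note: cells exposed to compound for 48 h before viability read; nearly all actives have a fitted effect of over 60% in size.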 Note: potency is the fitted concentration of half-maximal effect. Put shortly:
as §1

The test system of assay [8] is Zika virus NS2B-NS3 protease. As to the kind of experiment: Primary screen GU AMC qHTS for Zika virus inhibitors (AID 1347154). Note: nearly all actives have a fitted effect of over 70% in size. An outline of the steps:
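Fluorogenic AMC-substrate cleavage by noncovalent NS2B-NS3 protease complex (25 nM, pH 8.0 Tris buffer with Tween 20) followed for 15 minutes at room temperature (~20% conversion). Percent inhibition from ex340/em450 signal change, fitted by 4-parameter Hill equation.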

Assay [9] concerns Zika virus NS2B-NS3 protease (unlinked). As to the kind of experiment: Optimization of GU AMC qHTS for Zika virus inhibitors: Unlinked NS2B-NS3 protease assay (AID 1347151). Note: series mostly up to about 52 µM; nearly all actives have a fitted effect of over 80% in size. An outline of the steps:
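Percent inhibition is derived from the 15-min change in AMC fluorescence, normalized against no-inhibitor and no-enzyme controls, then fitted to a 4-parameter Hill curve. Aprotinin was the intraplate control.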

In assay [10] the test system is Zika virus NS2B-NS3 protease (unlinked complex). Description: Primary screen GU Rhodamine qHTS for Zika virus inhibitors: Unlinked NS2B-NS3 protease assay (AID 1347159). Note: nearly all actives have a fitted effect of over 60% in size. An outline of the steps:
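A qHTS format was used, with compound concentrations ranging up to 114 microM. Each compound was preincubated with 25 nM NS2B-NS3 protease, and the substrate was then added at 1.5 microM. Curves were fitted with a 4-parameter Hill model.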

Assay [11] deals with Zika virus NS2B-NS3 protease (linked construct). Description: Primary screen NINDS Rhodamine qHTS for Zika virus inhibitors (AID 1347160). Note: nearly all actives have a fitted effect of over 55% in size. Put shortly:
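Kinetic fluorescence (Ex 480 nm, Em 540 nm) over 15 min with 1.5 microM Rhodamine110 peptide and 25 nM linked protease.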

Assay [12] can be described thus: qHTS of pediatric cancer cell lines to identify multiple opportunities for drug repurposing: Confirmatory screen for control Hh wild type fibroblast cells (AID 1347121). Note: nearly all actives have a fitted effect of over 70% in size. An outline of the steps: as §1

Results filed as inconclusive are left out. Active and inactive are the calls of the source. Calls come from the whole dose curve; as a rule, active = well fitted curve in the direction sought with a large enough effect; inconclusive = small, poorly fitted or top-dose-only effect, or another doubt; inactive = no such curve, though single readings can be large; an effect the other way counts as inactive or inconclusive.

Consider `CCc1ccc(OCc2ccccc2C(=O)Nc2ccc3nc(C)cc(N)c3c2)cc1`, for which the Potency in assay [1] was 8270 nM (active); in [2], 8270 nM (active); in assay [3] it was 8270 nM (active); in assay [5], 9270 nM (active); in [6] it was 9270 nM (active); in assay [7] it was 8330 nM (active). In addition, the Potency entry in assay [4] and in [8] was “inactive” throughout.
Regarding `COc1cc2ncnc(Nc3ccc(F)c(Cl)c3)c2cc1OCCCN1CCOCC1`, the Potency is 26900 nM (active) in assay [1]; 1510 nM (active) in assay [2]; 38000 nM (active) in [3]; 8510 nM (active) in assay [4]; 38000 nM (active) in assay [6]; 34000 nM (active) in assay [7].
In the case of `NS(=O)(=O)c1cccc2c1C(=O)c1cccc(O)c1C2=O`, the Potency in [1] is 1040 nM (active); in assay [3] it was 2330 nM (active); in [4], 2930 nM (active); in assay [5], 928 nM (active); in [6], 2930 nM (active); in assay [7] it was 2090 nM (active). In [8], the Potency entry is “inactive”.
`COc1cccc(-c2cc(=O)c3ccccc3o2)c1N`: the Potency entry in assay [1], in assay [3], in assay [5], in assay [6], in assay [9] and in assay [8] was “inactive” in each case. Besides, the Potency in assay [2] is 465 nM (active).
For the molecule `CC(C)n1nc(-c2ccc3oc(N)nc3c2)c2c(N)ncnc21`, the Potency in [1] is 92.8 nM (active); in assay [2], 208 nM (active); in assay [3], 1650 nM (active); in assay [4], 293 nM (active); in assay [5] it was 233 nM (active); in assay [6], 3690 nM (active). For the same molecule, in assay [7], the Potency was 590 nM (active). Moreover, the Potency entry in assay [10] and in [11] was “inactive” each time.
With `CCOc1ccc(Nc2nc(-c3c(C)nc4ccccn34)cs2)cc1`, the Potency in assay [1] was 165 nM (active). Moreover, the Potency result in assay [3], in assay [4], in [8], in assay [10] and in assay [11] was “inactive” in each case.
Take `COc1cc(N2CCC(N3CCN(C)CC3)CC2)ccc1Nc1ncc(Cl)c(Nc2ccccc2S(=O)(=O)C(C)C)n1`: the Potency in assay [1] is 465 nM (active); in assay [2] it was 1040 nM (active); in assay [3], 3290 nM (active); in assay [4], 737 nM (active); in assay [5], 1850 nM (active); in assay [6] it was 2330 nM (active). Besides, the Potency in assay [7] was 833 nM (active). Also, the Potency entry in assay [8], in [10] and in assay [11] was “inactive” each time.
Take `CC[C@]1(O)C[C@@H]2CN(CCc3c([nH]c4ccccc34)[C@@](C(=O)OC)(c3cc4c(cc3OC)N(C=O)[C@@H]3C45CCN4CC=C[C@](CC)([C@H]45)[C@@H](OC(C)=O)[C@]3(O)C(=O)OC)C2)C1` (some centres not stated): the Potency entry in assay [1], in assay [2], in [3], in [5], in assay [6] and in assay [7] was “inactive” each time. Further, in assay [8], the Potency entry was “inactive”.
With `COc1cc2nc(-c3ccc(N4CCN(C)CC4)cc3)nc(NCCN3CCOCC3)c2cc1OC`, the Potency result in assay [12], in [10] and in assay [11] was “inactive” throughout. For the same molecule, the Potency in assay [1] was 261 nM (active); in [2], 208 nM (active); in [3], 293 nM (active); in [6], 117 nM (active); in assay [7], 4690 nM (active).
With `CC1(C)S[C@H]2[C@H](NC(=O)[C@@H](N)c3ccc(O)cc3)C(=O)N2[C@@H]1C(=O)O`, the Potency result in assay [1], in assay [2], in assay [3], in assay [4], in [5] and in [6] was “inactive” each time. Besides, the Potency entry in [7] and in assay [8] was “inactive” each time.
Take `N[C@@]1(C(=O)O)CS(=O)(=O)[C@H]2[C@H](C(=O)O)[C@H]21`: the Potency entry in assay [1], in assay [2], in assay [3], in [4], in assay [7] and in [8] was “inactive” in each case. The results for the Potency in [5] and in assay [6] were 1310 nM (active) and 928 nM (active), respectively.
As for `COc1ccc(-c2coc3cc(O)cc(O)c3c2=O)cc1`, the Potency entry in assay [1], in assay [3], in assay [4], in assay [5], in assay [6] and in [8] was “inactive” each time.
For the molecule `CN[C@@H](C)C(=O)N[C@H]1CN(C(=O)CC(C)C)CC[C@H]2CC[C@@H](C(=O)NC(c3ccccc3)c3ccccc3)N2C1=O`, the Potency entry in assay [1], in assay [2], in assay [3], in [4], in [6] and in assay [7] was “inactive” in each case. The Potency entry in assay [8], in assay [10] and in [11] was “inactive” in each case.
On to `CC1(C)O[C@H]2C[C@@H]3[C@H]4CCC5=CC(=O)C=C[C@]5(C)[C@@]4(F)[C@@H](O)C[C@]3(C)[C@]2(C(=O)CO)O1`, for which the Potency result in assay [1], in [2], in assay [3], in assay [4], in assay [5] and in assay [6] was “inactive” in each case. The Potency result in assay [7] and in assay [8] was “inactive” throughout.
Consider `CC1(C)CCC2=C(O1)c1ccccc1C(=O)C2=O`, for which the Potency in [1] was 23300 nM (active); in assay [2] it was 465 nM (active); in assay [4], 20800 nM (active); in assay [5], 10400 nM (active). In addition, the Potency entry in [8] was “inactive”.
